This is part of a sample that, as a whole, favours compounds with a hit. Of some 83,000 tested, about 20% had one in any assay.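 Percent growth is the endpoint: 0 to 100 indicates growth inhibition (40 means 60% inhibition), 0 means no net growth, and negative values indicate cell death.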 Unmarked numbers belong to inactive results. Activity calls are given as the source filed them. Rule for the calls: active = growth percent below 10; inactive = the rest.

The results in this text go back to PubChem BioAssay (NCI).

Common to all, as to assay: NCI-60 one-dose screen, 48 h (100 = growth as untreated, 0 = no growth, -100 = all killed)
Holding throughout (settings): 10 µM unless noted

For assay [1], the system named is SK-MEL-2 melanoma.
Assay [2] has as its system EKVX NSCLC.
Assay [3] relates to SN12C renal.
In assay [4] the test system is UO-31 renal.
For assay [5], the system named is TK-10 renal.
The test system of assay [6] is ACHN renal.
The test system of assay [7] is CAKI-1 renal.
Assay [8] deals with A498 renal.
In assay [9] the test system is CCRF-CEM leukemia.
The test system of assay [10] is MOLT-4 leukemia.
For assay [11], the system named is SR leukemia.
Assay [12] relates to RPMI-8226 leukemia.
The subject of assay [13] is OVCAR-8 ovarian.
In assay [14] the test system is OVCAR-5 ovarian.
Assay [15] has as its system OVCAR-4 ovarian.
In assay [16] the test system is SK-OV-3 ovarian.
The test system of assay [17] is IGROV1 ovarian.
The subject of assay [18] is OVCAR-3 ovarian.
The test system of assay [19] is HS 578T breast.
Assay [20] deals with NCI/ADR-RES ovarian.

With `COc1cc(-c2ccc(-c3ccc(C(=N)N)s3)s2)cc(OC)c1OC`, the growth in assay [1] is 70%; in assay [2], 74.4%; in assay [3], 60%; in [4] it was 67.1%; in assay [5], 82.8%; in [6] it was 2.6% (active). The growth in assay [7] was 41.7%; in assay [8], 84.5%; in [9], -7.27% (active); in assay [10], 4.68% (active); in assay [11], -20.7% (active); in assay [12], -34.7% (active). Further, the growth in assay [13] was 13.9%; in assay [14] it was 64.6%; in [15], 45.1%; in assay [16] it was 85%; in [17] it was 71.7%; in assay [18], 3.44% (active). Also, the growth is 44.1% in assay [19] and 77.9% in assay [20].
In the case of `COc1cc2c(cc1OC)CC[N+](CCC[N+](C)(C)C)=C2`, the growth in assay [1] is 88.9%; in assay [2], 100%; in [3] it was 98%; in [4], 91.1%; in assay [5], 80.5%; in assay [6], 104%. Further, the growth in [7] is 96.3%; in assay [8], 104%; in [9], 97.9%; in [10], 91.6%; in [11] it was 89.8%; in assay [12], 103%. Further, the growth in assay [13] is 110%; in assay [14], 91.5%; in assay [15], 99%; in [16], 92.9%; in assay [17], 99.6%; in assay [18], 108%. Moreover, the results for the growth in [19] and in assay [20] were 111% and 102%, respectively.
Turning to `C1=C2CCCC3=Cc4ccccc4OC23Oc2ccccc21`, the growth in assay [1] was 36%; in assay [2], 57.8%; in assay [3], 34.4%; in [4] it was 43.3%; in [5] it was 55.4%; in [6] it was 47.3%. For the same compound, the growth in assay [7] was 27.2%; in [8], 5.61% (active); in [9], 18.3%; in [10] it was 17.5%; in assay [11], 6.44% (active); in [12], 26%. Also, the growth in assay [13] was 38.5%; in assay [14] it was 71.1%; in assay [15], 52.6%; in assay [16], 30.8%; in assay [17], 44.5%; in assay [18] it was 3.51% (active). In addition, the growth was 33.4% in [19] and 11.6% in assay [20].
For `Nc1ncnc2c1N=C(c1ccc([N+](=O)[O-])cc1)CC(c1ccc3c(c1)OCO3)N2` (stereo not given), the growth in assay [1] was 59.6%; in assay [2] it was 86%; in [3], 102%; in [4] it was 55.7%; in assay [5], 107%; in assay [6], 88.3%. Further, the growth in assay [7] was 89.6%; in assay [8], 87.4%; in assay [9], 65%; in assay [10], 84.1%; in assay [11], 85.3%; in [12] it was 71.1%. In addition, the growth was 89.6% in [13]; 91.7% in [14]; 95.5% in assay [15]; 91.1% in assay [16]; 51.1% in assay [17]; 90.6% in assay [18]. Further, the growth in assay [19] is 80.7%; in assay [20], 77.6%.
For the compound `COc1ccc(NC(=O)CSc2oc(-c3ccccc3)nc2S(=O)(=O)c2ccc(Cl)cc2)c(OC)c1`, the growth was 66.4% in assay [1]; 74.7% in assay [2]; 75.8% in [3]; 61.6% in assay [4]; 67.1% in [5]; 36.6% in assay [6]. Also, the growth was 86.1% in [7]; 49.9% in assay [8]; 89.1% in assay [9]; 73% in [10]; 65.2% in [11]; 49.9% in assay [12]. Besides, the growth was 34.3% in assay [13]; 107% in [14]; 64.6% in [15]; 83.2% in assay [16]; 93.5% in assay [17]; 75.3% in [18]. For the same compound, the growth in assay [19] was 36.2%; in assay [20] it was 61.7%.
As to `C#C[C@]1(O)CC[C@H]2[C@@H]3CC=C4c5sc(-c6ccccc6)nc5CC[C@]4(C)[C@H]3CC[C@@]21C`, the growth in assay [1] is 92%; in assay [2], 92.8%; in assay [3], 88.2%; in assay [4], 77%; in assay [5], 126%; in [6], 85.6%. Besides, the growth in assay [7] was 55.2%; in assay [8], 91%; in assay [9] it was 67.4%; in assay [10], 63.8%; in assay [11] it was 30.9%; in assay [12] it was -12.6% (active). In addition, the growth in [13] is 101%; in [14] it was 85.6%; in [15] it was 106%; in assay [16], 111%; in [17], 95.8%; in [18], 106%. The growth in assay [19] is 62%; in [20], 94.4%.
For `COc1ccc(-c2cc(-c3ccc(N(C)C)cc3)nc(NC(=O)c3cccnc3)n2)cc1`, the growth is 111% in [1]; 96.6% in assay [2]; 97.5% in assay [3]; 80.6% in [4]; 117% in assay [5]; 95.6% in assay [6]. For the same compound, the growth in [7] is 92.6%; in [8], 109%; in assay [9] it was 104%; in assay [10], 98%; in assay [11], 86.4%; in assay [12], 95.3%. The growth in assay [13] was 99.3%; in assay [14], 105%; in [15], 103%; in [16], 103%; in assay [17] it was 102%; in assay [18], 106%. For the same compound, the growth in assay [19] was 104%; in [20], 102%.
Regarding `CCCCC/C=C/CCC(=O)N[C@H]1[C@H](Oc2c3cc4cc2Oc2ccc(cc2Cl)[C@@H](O[C@@H]2O[C@H](CO)[C@@H](O)[C@H](O)[C@H]2NC(C)=O)[C@@H]2NC(=O)[C@H](NC(=O)[C@@H]4NC(=O)[C@H]4NC(=O)[C@@H](Cc5ccc(c(Cl)c5)O3)NC(=O)[C@@H](N)c3ccc(O)c(c3)Oc3cc(O)cc4c3)c3ccc(O)c(c3)-c3c(O[C@H]4O[C@H](CO)[C@@H](O)[C@H](O)[C@@H]4O)cc(O)cc3[C@H](C(=O)O)NC2=O)O[C@H](CO)[C@H](O)[C@@H]1O`, the growth was 112% in [1]; 96.4% in [2]; 94.7% in assay [3]; 82% in assay [4]; 112% in [5]; 103% in assay [6]. Also, the growth in [7] was 84.1%; in assay [8] it was 102%; in [9], 113%; in assay [10], 101%; in [11], 95.5%; in assay [12], 120%. Also, the growth in assay [13] is 101%; in assay [14] it was 114%; in assay [15], 110%; in assay [16], 111%; in assay [17], 101%; in [18] it was 104%. Further, the results for the growth in [19] and in assay [20] were 50.1% and 96.5%, respectively.
